# From PubChem BioAssay (NCATS)
# Values joined by “and” are separate entries in the source; they are usually repeats but may differ in a detail not shown here. Equal values may be shown once. Records with an inconclusive call do not appear. Entries that show only a call come without a potency. Active and inactive are the calls of the source. Unless noted, calls come from the whole dose curve; as a rule, active = well fitted curve in the direction sought with a large enough effect; inconclusive = small, poorly fitted or top-dose-only effect, or another doubt; inactive = no such curve, though single readings can be large; an effect the other way counts as inactive or inconclusive.
# Experiments:
# [1] = molecular target: alpha-glucosidase (Oryza sativa, rice) (UniProt Q653V4); assay: Counterscreen for Glucocerebrosidase Inhibitors: qHTS Assay for Rice alpha-Glucosidase at pH 5.0 (AID 997)
# Procedure, shortened: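 Endpoint fluorogenic assay at pH 5.0: compounds (0.7 nM to 77 uM) titrated against 4 nM rice enzyme and 400 uM 4-MU-alpha-glucoside for 20 min at room temperature; NaOH/glycine stop, read ex 365/em 440 nm, Hill-fitted AC50.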
# [2] = qHTS Assay for Lipid Storage Modulators (AID 1519; calls by dose curve; note: potency is the fitted concentration of half-maximal effect); details: Drosophila S3 cells, BODIPY lipid droplet/cell ratio, laser cytometry, cells loaded with oleic acid
# Procedure, shortened: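 Cells seeded at 5,000 per well were treated with compounds over a concentration series and loaded with oleic acid (400 uM, as added). Lipid droplet fluorescence (488 nm excitation, 500-530 nm channel) was read by laser-scanning cytometry and normalized to 20 uM Triacsin C.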
# [3] = molecular target: DNA repair nuclease/redox regulator APEX1 (Homo sapiens) (UniProt P27695); assay: qHTS Validation Assay for Inhibitors of the Human Apurinic/apyrimidinic Endonuclease 1 (APE1) (AID 1705; note: potency is the fitted concentration of half-maximal effect;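 for activity change, negative = inhibition: TAMRA fluorescence gain over two minutes as APE1 cuts a quenched THF abasic duplex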)
# DNA repair nuclease/redox regulator APEX1 (Homo sapiens), sequence (P27695 whole entry, looked up): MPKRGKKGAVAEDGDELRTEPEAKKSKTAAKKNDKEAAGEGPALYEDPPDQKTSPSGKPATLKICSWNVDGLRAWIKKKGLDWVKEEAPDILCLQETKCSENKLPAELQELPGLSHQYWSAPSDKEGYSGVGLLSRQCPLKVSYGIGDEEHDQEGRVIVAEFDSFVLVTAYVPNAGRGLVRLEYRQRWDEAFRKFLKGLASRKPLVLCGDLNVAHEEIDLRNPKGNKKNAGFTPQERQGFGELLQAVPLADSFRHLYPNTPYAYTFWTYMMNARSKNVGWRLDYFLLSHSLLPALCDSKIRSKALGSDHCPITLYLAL
# Procedure, shortened: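 Activity read as rising fluorescence (598 nm emission, 525 nm excitation) from incision of a TAMRA/BHQ-2 duplex carrying a THF abasic site (50 nM). Compound and enzyme sat 15 min at RT before substrate start; signal change between first and third 60-s reads.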
# [4] = Counterscreen for APE1 Inhibitors: Fluorescent Dye Displacement Validation Assay (AID 1707)
# Procedure, shortened: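 Counterscreen flags promiscuous DNA binders: compounds displacing ThO from duplex DNA (abasic THF site, 50 nM) reduce 540 nm emission (480 nm excitation). ThO 250 nM final; Tris-HCl pH 7.5 with NaCl, MgCl2 and Tween-20.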
# [5] = qHTS for differential inhibitors of proliferation of Plasmodium falciparum line 7G8 (AID 1815);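 note: parasite growth measured after three days of incubation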; note: potency is the fitted concentration of half-maximal effect
# [6] = qHTS for differential inhibitors of proliferation of Plasmodium falciparum line GB4 (AID 1816); details: Potency: Plasmodium falciparum GB4 proliferation inhibition;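 note: parasite growth measured after 72 h incubation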; note: potency is the fitted concentration of half-maximal effect
# [7] = qHTS for differential inhibitors of proliferation of Plasmodium falciparum line 3D7 (AID 1876); note: potency is the fitted concentration of half-maximal effect
# [8] = molecular target: Endonuclease 4 (Escherichia coli (strain K12)) (UniProt P0A6C1); assay: Counterscreen for APE1 Inhibitors: qHTS Validation Assay for Inhibitors of Endonuclease IV (AID 1708)
# Procedure, shortened: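 Enzyme (2 nM) + compound, 15 min RT; add 50 nM TAMRA/BHQ-2 THF-site dsDNA; kinetic read ex525/em598, 3 reads/60 s; activity = read 3 − read 1. Buffer Tris pH 7.5, 50 mM NaCl, 2 mM MgCl2, DTT, Tween-20.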
# [9] = Validation of Assay for Modulators of Lamin A Splicing (AID 1459; active = well fitted curve in the direction sought with a large enough effect in the signal ratio; the % refers to the signal ratio;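 note: cells exposed to compound for two days before reading; ratio rise marks activators and ratio drop marks inhibitors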)
# Procedure, shortened: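 Splicing correction read as GFP (500-530 nm) over DsRed2 (575-640 nm) object intensity after 48 h compound exposure of reporter HeLa S3 clones (600 cells/well, 2% FBS medium); ancitabine and cycloheximide titrations, 0.5% DMSO as vehicle.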
# [10] = measured here: cell count channel max response
# [11] = measured here: lipid channel max response
compound,measurement,setting,value
CCCc1c(OCCCOc2ccc(OCC(=O)O)cc2)ccc(C(C)=O)c1O,outcome,[1],inactive
same,"activity change, negative = inhibition",[2]; at 57.5 µM (top of the series),1% (inactive)
same,max response,[2]; [10],51.1%
same,max response,[2]; [11],51.4%
same,Potency,[3],inactive
same,Potency,[4],inactive
same,Potency,[5],inactive
same,Potency,[6],inactive
same,Potency,[7],inactive
CC(C)NC[C@H](O)COc1ccc(CC(N)=O)cc1,outcome,[1],inactive
same,"activity change, negative = inhibition",[2]; at 25.7 µM (top of the series),-3.22% (inactive) and -3.29% (inactive)
same,"activity change, negative = inhibition",[2]; at 57.5 µM (top of the series),0.49% (inactive) and -5.77% (inactive)
same,max response,[2]; [10],-3.12% [middle of 4 runs]
same,max response,[2]; [11],-2.86% [middle of 4 runs]
same,Potency,[3],inactive
same,Potency,[4],inactive
same,Potency,[5],inactive
same,Potency,[6],inactive
same,Potency,[7],inactive
CN(C)S(=O)(=O)c1ccc2c(c1)/C(=C/c1cc3c([nH]1)CCCC3)C(=O)N2,Potency,[2],28.2 µM (active)
same,max response,[2]; [10],59.5%
same,max response,[2]; [11],-52.8%
same,Potency,[3],inactive
same,Potency,[4],inactive
same,Potency,[8],inactive
same,Potency,[5],4.47 µM (active)
same,Potency,[6],5.01 µM (active)
same,Potency,[7],3.55 µM (active)
COc1ccccc1N1CCN(CCCCN2C(=O)c3ccccc3C2=O)CC1,outcome,[1],inactive
same,outcome,[9],inactive
same,Potency,[4],inactive
same,Potency,[5],inactive
same,Potency,[7],12.6 µM (active)
O=c1ccn([C@@H]2O[C@H](COP(=O)(O)OP(=O)(O)O)[C@@H](O)[C@H]2O)c(=O)[nH]1,"activity change, negative = inhibition",[2]; at 57.5 µM (top of the series),1.87% (inactive)
same,max response,[2]; [10],-6.87%
same,max response,[2]; [11],-4.31%
same,Potency,[3],inactive
same,Potency,[4],inactive
same,Potency,[8],inactive
same,Potency,[5],inactive
same,Potency,[6],inactive
CCCCOC(=O)NS(=O)(=O)c1sc(CC(C)C)cc1-c1ccc(Cn2c(CC)nc3c(C)cc(C)nc32)cc1,outcome,[1],inactive
same,"activity change, negative = inhibition",[2]; at 57.5 µM (top of the series),-0.147% (inactive)
same,max response,[2]; [10],28.5%
same,max response,[2]; [11],27.6%
same,Potency,[4],inactive
same,Potency,[5],7.08 µM (active)
same,Potency,[6],8.91 µM (active)
same,Potency,[7],11.2 µM (active)
CCC1(O)CC2CN(CCc3c([nH]c4ccccc34)[C@@](C(=O)OC)(c3cc4c(cc3OC)N(C=O)C3[C@]45CCN4CC=C[C@@](CC)([C@@H](OC(C)=O)[C@]3(O)C(=O)OC)[C@H]45)C2)C1 (stereo not given in full),"activity change, negative = inhibition",[2]; at 57.5 µM (top of the series),2.35% (inactive)
same,max response,[2]; [10],-1.21%
same,max response,[2]; [11],2.17%
same,Potency,[4],inactive
same,Potency,[5],0.794 µM (active)
same,Potency,[7],0.0631 µM (active)
NC1(C(=O)O)CC1,outcome,[1],inactive
same,"activity change, negative = inhibition",[2]; at 57.5 µM (top of the series),3.79% (inactive)
same,max response,[2]; [10],18.9%
same,max response,[2]; [11],25.1%
same,Potency,[3],inactive
same,Potency,[4],inactive
same,Potency,[7],11.2 µM (active)
CCN1C(=O)C=CC1=O,"activity change, negative = inhibition",[2]; at 57.5 µM (top of the series),0.136% (inactive)
same,max response,[2]; [10],-19.7%
same,max response,[2]; [11],-18.9%
same,Potency,[4],inactive
same,Potency,[5],inactive
same,Potency,[6],inactive
same,Potency,[7],inactive
N[C@H](C(=O)O)c1cc(O)cc(O)c1,"activity change, negative = inhibition",[2]; at 57.5 µM (top of the series),10.3% (inactive) and 1.43% (inactive) and 0.261% (inactive)
same,max response,[2]; [10],7.08% and 3.62% and -19%
same,max response,[2]; [11],19.7% and 15.4% and -15.9%
same,Potency,[3],inactive
same,Potency,[4],inactive
same,Potency,[8],inactive
same,Potency,[5],inactive
same,Potency,[6],inactive
same,Potency,[7],inactive
O=c1cc(-c2ccccc2)[nH]c2nc(Cl)ccc12,outcome,[1],inactive
same,"activity change, negative = inhibition",[2]; at 57.5 µM (top of the series),0.241% (inactive)
same,max response,[2]; [10],61.8%
same,max response,[2]; [11],65%
same,Potency,[3],inactive
same,Potency,[4],inactive
same,Potency,[8],inactive
same,Potency,[5],10 µM (active)
same,Potency,[6],14.1 µM (active)
CC[C@@H]1Cc2cc(O)ccc2C2=C1c1ccc(O)cc1C[C@H]2CC,outcome,[1],inactive
same,"activity change, negative = inhibition",[2]; at 57.5 µM (top of the series),-3.04% (inactive)
same,max response,[2]; [10],-26.2%
same,max response,[2]; [11],-25.3%
same,Potency,[3],inactive
same,Potency,[5],5.62 µM (active)
same,Potency,[6],4.47 µM (active)
same,Potency,[7],11.2 µM (active)
CC(=O)N[C@@H](Cc1c[nH]c2ccccc12)C(=O)OCc1cc(C(F)(F)F)cc(C(F)(F)F)c1,outcome,[1],inactive
same,"activity change, negative = inhibition",[2]; at 57.5 µM (top of the series),-1.99% (inactive)
same,max response,[2]; [10],-16.3%
same,max response,[2]; [11],-17.3%
same,Potency,[6],inactive
same,Potency,[7],inactive
CCCn1c(=O)c2[nH]c(C3CCCC3)nc2n(CCC)c1=O,outcome,[1],inactive
same,"activity change, negative = inhibition",[2]; at 57.5 µM (top of the series),7.3% (inactive)
same,max response,[2]; [10],9.56%
same,max response,[2]; [11],17.6%
same,Potency,[3],inactive
same,Potency,[4],inactive
same,Potency,[8],inactive
CCCCOc1cc(CC2CNC(=O)N2)ccc1OC (stereo not given),"activity change, negative = inhibition",[2]; at 57.5 µM (top of the series),7.3% (inactive)
same,max response,[2]; [10],28.9%
same,max response,[2]; [11],40.3%
same,Potency,[3],inactive
same,Potency,[4],inactive
same,Potency,[8],inactive
same,Potency,[7],inactive
CC(C)NC[C@H](O)COc1cccc2ccccc12,"activity change, negative = inhibition",[2]; at 57.5 µM (top of the series),8.19% (inactive)
same,max response,[2]; [10],19.6%
same,max response,[2]; [11],29.6%
CCCCCCCCCCCCCCCCCCOC[C@H](COP(=O)([O-])OCC[N+](C)(C)C)OC,"activity change, negative = inhibition",[2]; at 57.5 µM (top of the series),1.74% (inactive)
same,max response,[2]; [10],55.6%
same,max response,[2]; [11],57.7%
same,Potency,[3],inactive
same,Potency,[4],inactive
same,Potency,[8],inactive
same,Potency,[5],inactive
same,Potency,[6],inactive
same,Potency,[7],inactive
CN1CCc2cc(Cl)c(O)cc2[C@@H](c2ccccc2)C1,"activity change, negative = inhibition",[2]; at 57.5 µM (top of the series),0.829% (inactive)
same,max response,[2]; [10],25.8%
same,max response,[2]; [11],26.8%
O=C(O)Cc1c[nH]c2ccc(O)cc12,"activity change, negative = inhibition",[2]; at 57.5 µM (top of the series),1.1% (inactive)
same,max response,[2]; [10],-19.7%
same,max response,[2]; [11],-16.3%
same,Potency,[3],inactive
same,Potency,[4],inactive
same,Potency,[5],inactive
same,Potency,[6],inactive
NC(=O)c1cc[n+](CC2=C(C(=O)O)N3C(=O)[C@@H](NC(=O)[C@@H](c4ccccc4)S(=O)(=O)[O-])[C@H]3SC2)cc1,Potency,[4],inactive
same,Potency,[5],inactive
same,Potency,[6],inactive
same,Potency,[7],inactive
Nc1nc2ccc(Cl)cc2c2nc(-c3ccco3)nn12,outcome,[1],inactive
same,Potency,[3],inactive
same,Potency,[4],inactive
same,Potency,[8],inactive
Nc1ncnc2c1ncn2C1CCCC1,Potency,[3],inactive
same,Potency,[4],inactive
same,Potency,[8],inactive
same,Potency,[5],inactive
CCC1(O)CC2CN(CCc3c([nH]c4ccccc34)[C@@](C(=O)OC)(c3cc4c(cc3OC)N(C)C3[C@]45CCN4CC=C[C@@](CC)([C@@H](OC(C)=O)[C@]3(O)C(=O)OC)[C@H]45)C2)C1 (stereo not given in full),Potency,[3],inactive
same,Potency,[4],inactive
same,Potency,[8],inactive
same,Potency,[5],1.12 µM (active)
same,Potency,[6],2.51 µM (active)
same,Potency,[7],0.631 µM (active)
C=C1C(=O)O[C@@H]2[C@H]3O[C@]3(C)CCC=C(C)CC[C@@H]12,Potency,[3],inactive
same,Potency,[4],inactive
same,Potency,[5],11.2 µM (active)
[N-]=[N+]=Nc1ccc(C(=O)CSC[C@H](NC(=O)CC[C@H](N)C(=O)O)C(=O)NCC(=O)O)cc1,Potency,[3],20 µM (active)
same,Potency,[4],inactive
same,Potency,[5],inactive
same,Potency,[7],inactive
O=c1oc(Cl)c(Cl)c2ccccc12,outcome,[1],inactive
same,Potency,[3],inactive
same,Potency,[4],inactive
same,Potency,[6],inactive
same,Potency,[7],inactive
S=C(S)N1CCCC1,outcome,[1],inactive
same,Potency,[4],inactive
CCn1c(=O)[nH]c2cc(Cl)c(Cl)cc21,Potency,[4],inactive
same,Potency,[8],inactive
same,Potency,[5],inactive
same,Potency,[6],inactive
same,Potency,[7],inactive
C[C@@]1(C2CCCC2)Cc2cc(OCC(=O)O)c(Cl)c(Cl)c2C1=O,Potency,[3],inactive
same,Potency,[4],inactive
same,Potency,[8],inactive
same,Potency,[5],inactive
same,Potency,[6],inactive
same,Potency,[7],inactive
